Measured values reported in PubChem BioAssay (Tox21).
Several values for one entry are separate records, joined by “and”; a condition that tells them apart may be missing. Equal entries are not always repeated. Inconclusive results are not listed. Where a call stands in place of a potency, no number is given. A structure can be active in one record and inactive in another. Activity calls are given as the source filed them. Unless noted, calls come from the whole dose curve; as a rule, active = well fitted curve in the direction sought with a large enough effect in the repeat runs; inconclusive = weak or mixed curves; inactive = no such curve, though single readings can be large; an effect the other way counts as inactive or inconclusive.

Tests used:
[1] = A CellTox Green Cytotoxicity Assay to monitor cytotoxicity in HEK293 cells - 32 hour (AID 1224881); note: nearly all actives have a fitted effect of over 40% in size
In short: (§1)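 Fluorescence intensity, read at 0, 8, 16, 24, 32 and 40 h of compound treatment, reflected dye binding to DNA of dead HEK293 cells; compounds (23 nL, DMSO) were added 5 h after plating cells with reagent.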

[2] = A CellTox Green Cytotoxicity Assay to monitor cytotoxicity in HepG2 cells - 0 hour (AID 1224882); note: nearly all actives have a fitted effect of over 35% in size
In short: (§2)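 Using 1536-well format, dye-containing HepG2 suspension was seeded, allowed 5 h at 37 C/5% CO2, dosed by pintool with compounds, positive and negative controls, and imaged for fluorescence across 40 h.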

[3] = A CellTox Green Cytotoxicity Assay to monitor cytotoxicity in HepG2 cells - 32 hour (AID 1224883); note: nearly all actives have a fitted effect of over 50% in size
In short: as §2

[4] = A CellTox Green Cytotoxicity Assay to monitor cytotoxicity in HEK293 cells - 8 hour (AID 1224884); note: nearly all actives have a fitted effect of over 35% in size
In short: as §1

[5] = qHTS RealTime-Glo MT Cell Viability Assay in HEK293 cells - 24 hour (AID 1224886); note: nearly all actives have a fitted effect of over 50% in size; note: potency is the fitted concentration of half-maximal effect
In short: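 Tox21 10K qHTS, HEK293, 600 cells/well, RealTime-Glo reagent co-dispensed with cells; 5 h preincubation, compound by pintool, 37 C, luminescence at 0–40 h.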

[6] = qHTS RealTime-Glo MT Cell Viability Assay in HEK293 cells - 8 hour (AID 1224887); note: nearly all actives have a fitted effect of over 50% in size; note: potency is the fitted concentration of half-maximal effect
In short: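 Viable HEK293 cells reduce a cell-permeant prosubstrate; the product diffuses out and is consumed by NanoLuc in the medium to give light. Compounds went in after a 5 h incubation and plates were read over the treatment course.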

[7] = qHTS RealTime-Glo MT Cell Viability Assay in HepG2 cells - 0 hour (AID 1224889); note: nearly all actives have a fitted effect of over 50% in size; note: potency is the fitted concentration of half-maximal effect
In short: (§3)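 Cells + NanoLuc/prosubstrate dispensed (600 cells/well) → 5 h at 37 C/5% CO2 → compounds in DMSO transferred → 40 h incubation at 37 C, luminescence read at 0, 8, 16, 24, 32, 40 h.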

[8] = A CellTox Green Cytotoxicity Assay to monitor cytotoxicity in HepG2 cells - 8 hour (AID 1224890); note: nearly all actives have a fitted effect of over 45% in size
In short: as §2

[9] = qHTS assay to identify small molecule antagonists of the androgen receptor (AR) signaling pathway using the MDA cell line in the presence of 0.5 nM R1881 - cell viability counter screen (AID 1259242); note: nearly all actives have a fitted effect of over 45% in size; note: potency is the fitted concentration of half-maximal effect
In short: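 Viability of MDA-kb2 cells was multiplexed with the luciferase AR readout; after 16 hr with compounds and R1881 at 0.5 nM final, CellTiter-Fluor fluorescence was recorded.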

[10] = target: Estrogen receptor (Homo sapiens) (UniProt P03372); assay: qHTS assay to identify small molecule antagonists of the estrogen receptor alpha (ER-alpha) signaling pathway using the BG1 cell line in the presence of 0.1 nM 17-beta-estradiol (AID 1259244); note: nearly all actives have a fitted effect of over 50% in size
In short: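 Estradiol at 0.1 nM (final) stimulates the endogenous ER-alpha of VM7Luc4E2 cells carrying an ERE-driven luciferase; compounds are co-incubated 22 h at 37C and luciferase output quantified by luminescence.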

[11] = qHTS assay to identify small molecule HDAC inhibitors (AID 1259364);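 note: wild-type HCT-116 cells with endogenous class I/II HDAC activity; top concentration of the series differs between compounds; nearly all actives have a fitted effect of over 45% in size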
In short: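 Read-out: luminescence of HDAC-Glo I/II reagent, 30 min RT, reflecting class I/II deacetylase activity in whole HCT-116 cells pre-exposed 2 h to DMSO-dissolved compounds.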

[12] = qHTS assay to identify small molecule HDAC inhibitors - cell viability counter screen (AID 1259365)
In short: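 HCT-116 wild-type, overnight attachment; 2hr drug exposure, 37C; CellTiter-Glo luminescent ATP readout after 30min RT.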

[13] = qHTS assay to identify small molecule agonists of the sonic hedgehog signaling (Shh) pathway - cell viability counter screen (AID 1259366); note: nearly all actives have a fitted effect of over 50% in size; note: potency is the fitted concentration of half-maximal effect
In short: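 Compounds in DMSO were pin-transferred onto 3T3 Gli1-Luc cells that had settled 4hr; plates then stood 24hr at 37C and 5% CO2. One hour before the end, CellTiter-Fluor was added and fluorescence recorded.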

[14] = qHTS assay to identify small molecule antagonists of the sonic hedgehog signaling (Shh) pathway - cell viability counter screen (AID 1259367); note: nearly all actives have a fitted effect of over 55% in size; note: potency is the fitted concentration of half-maximal effect
In short: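 Cells: 3T3 Gli1-Luc, 2,000/well, 4 hr pre-incubation. Compounds in DMSO, then conditioned medium. Incubation 24 hr, 37C, 5% CO2. CellTiter-Fluor at 23 hr, 1 hr, fluorescence.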

[15] = qHTS assay to identify small molecule agonists of the sonic hedgehog signaling (Shh) pathway (AID 1259368; calls by dose curve;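 note: NIH/3T3-derived 3T3Gli1-Luc cells carrying a stable Gli1-driven firefly luciferase reporter; series mostly up to about 92 µM; nearly all actives have a fitted effect of over 15% in size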)
In short: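 A Gli1 transcriptional response element controlled firefly luciferase in 3T3Gli1-Luc cells. Compounds and a positive control were added 4 hr after plating, and cells were incubated a further 24 hr at 37 C before luminescence detection.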

[16] = A CellTox Green Cytotoxicity Assay to monitor cytotoxicity in HEK293 cells - 16 hour (AID 1224888); note: nearly all actives have a fitted effect of over 35% in size
In short: as §1

[17] = target: Androgen receptor (Homo sapiens) (UniProt P10275); assay: qHTS assay to identify small molecule antagonists of the androgen receptor (AR) signaling pathway using the MDA cell line in the presence of 0.5 nM R1881 (AID 1259243); note: nearly all actives have a fitted effect of over 50% in size
In short: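 Reporter cells cultured without CO2 receive test chemicals, then 0.5 nM R1881 final; after 16 hr at 37C, ONE-Glo is added and light output recorded.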

[18] = qHTS assay to identify small molecule phospholipidosis (PLD) inducers (AID 1259344; active = well fitted curve in the direction sought with a large enough effect; an effect the other way counts as inactive or inconclusive)
In short: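 Phospholipidosis is scored by imaging LipidTOX-stained pits in HepG2 cells exposed to compound for 24 h at 37 C; pit counts and integrated intensities per well and per cell serve as outputs.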

[19] = qHTS assay to identify small molecule antagonists of the estrogen receptor alpha (ER-alpha) signaling pathway using the BG1 cell line in the presence of 0.1 nM 17-beta-estradiol - cell viability counter screen (AID 1259241); note: nearly all actives have a fitted effect of over 40% in size; note: potency is the fitted concentration of half-maximal effect
In short: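 Following 5 days in phenol red-free medium with charcoal-stripped serum, VM7Luc4E2 cells received test compounds alongside 0.1 nM 17beta-estradiol (final) at 37C for 22 hr. Live cells were then quantified via protease-substrate fluorescence.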

[20] = qHTS RealTime-Glo MT Cell Viability Assay in HepG2 cells - 16 hour (AID 1224885); note: nearly all actives have a fitted effect of over 50% in size
In short: as §3

Chain of Androgen receptor (Homo sapiens) (P10275 whole entry, looked up): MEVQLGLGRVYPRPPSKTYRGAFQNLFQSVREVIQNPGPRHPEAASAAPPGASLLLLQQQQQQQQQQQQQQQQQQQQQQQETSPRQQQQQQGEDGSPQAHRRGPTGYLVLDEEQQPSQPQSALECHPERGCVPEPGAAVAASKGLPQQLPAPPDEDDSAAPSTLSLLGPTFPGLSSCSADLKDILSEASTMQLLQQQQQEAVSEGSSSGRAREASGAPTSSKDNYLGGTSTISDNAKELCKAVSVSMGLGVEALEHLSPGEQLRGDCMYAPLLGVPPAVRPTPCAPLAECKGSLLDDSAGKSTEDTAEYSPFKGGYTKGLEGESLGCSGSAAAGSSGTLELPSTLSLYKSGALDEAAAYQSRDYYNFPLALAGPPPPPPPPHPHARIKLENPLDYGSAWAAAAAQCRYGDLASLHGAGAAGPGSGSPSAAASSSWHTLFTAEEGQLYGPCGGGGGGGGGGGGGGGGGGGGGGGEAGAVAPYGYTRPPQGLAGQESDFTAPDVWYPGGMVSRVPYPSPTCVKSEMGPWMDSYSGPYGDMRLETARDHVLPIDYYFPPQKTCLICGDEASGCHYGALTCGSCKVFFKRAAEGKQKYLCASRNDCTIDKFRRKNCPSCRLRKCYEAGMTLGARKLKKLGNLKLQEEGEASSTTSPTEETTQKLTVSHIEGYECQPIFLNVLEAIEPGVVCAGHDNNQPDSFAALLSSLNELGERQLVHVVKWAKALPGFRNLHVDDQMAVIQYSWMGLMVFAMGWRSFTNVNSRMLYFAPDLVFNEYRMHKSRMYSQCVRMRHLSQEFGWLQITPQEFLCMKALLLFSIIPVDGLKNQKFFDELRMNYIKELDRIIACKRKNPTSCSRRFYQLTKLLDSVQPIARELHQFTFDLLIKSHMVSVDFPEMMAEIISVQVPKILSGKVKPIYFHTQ
Chain of Estrogen receptor (Homo sapiens) (P03372 whole entry, looked up): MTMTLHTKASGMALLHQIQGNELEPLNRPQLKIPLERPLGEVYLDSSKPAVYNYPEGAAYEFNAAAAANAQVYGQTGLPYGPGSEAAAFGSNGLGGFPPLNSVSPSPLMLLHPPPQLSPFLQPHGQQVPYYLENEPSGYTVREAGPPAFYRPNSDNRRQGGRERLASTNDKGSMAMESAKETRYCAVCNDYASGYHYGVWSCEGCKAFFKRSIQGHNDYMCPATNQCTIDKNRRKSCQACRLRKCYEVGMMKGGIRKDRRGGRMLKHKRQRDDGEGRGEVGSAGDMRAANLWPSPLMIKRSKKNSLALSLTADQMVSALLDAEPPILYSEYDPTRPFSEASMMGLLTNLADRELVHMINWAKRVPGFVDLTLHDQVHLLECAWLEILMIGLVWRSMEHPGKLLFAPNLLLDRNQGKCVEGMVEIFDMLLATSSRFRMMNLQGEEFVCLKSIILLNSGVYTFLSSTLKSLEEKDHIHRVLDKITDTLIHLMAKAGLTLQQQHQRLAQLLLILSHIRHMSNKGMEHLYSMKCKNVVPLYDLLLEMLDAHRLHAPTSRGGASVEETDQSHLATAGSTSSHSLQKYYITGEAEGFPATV

| SMILES | Potency [1] | Potency [2] | Potency [3] | Potency [4] | Potency [5] | Potency [6] | Potency [7] | Potency [8] | Potency [9] | Potency [10] | Potency [11] | outcome [12] | Potency [13] | Potency [14] | outcome [15] | Potency [16] | Potency [17] | Potency [18] | Potency [19] | Potency [20] |
| --- | --- | --- | --- | --- | --- | --- | --- | --- | --- | --- | --- | --- | --- | --- | --- | --- | --- | --- | --- | --- |
| CCCCOC(=O)CCCCCCCCC(=O)OCCCC | inactive | inactive | inactive | inactive | inactive | inactive | inactive | inactive | inactive | inactive | inactive | inactive | inactive | inactive | inactive | – | – | – | – | – |
| COc1cc(C=O)ccc1O | inactive | inactive | inactive | inactive | inactive | inactive | inactive | inactive | inactive | inactive | inactive | inactive | inactive | inactive | inactive | inactive | inactive | inactive | – | – |
| CC(C)(C)NCC(O)c1ccc(O)c(CO)c1 (stereo unspecified) | inactive | inactive | inactive | inactive | inactive | inactive | inactive | inactive | inactive | inactive | inactive | inactive | inactive | inactive | inactive | – | – | inactive | inactive | – |
| C[C@]12C=CC(=O)C=C1CC[C@@H]1[C@@H]2C(=O)C[C@@]2(C)[C@H]1CC[C@]2(O)C(=O)CO | inactive | inactive | inactive | inactive | inactive | inactive | 22 µM (active) and 17.4 µM (active) | inactive | inactive | inactive | inactive | inactive | inactive | inactive | inactive | inactive | – | inactive | – | inactive |
| CC(C)(C)CC(C)(C)c1ccc(O)c(-n2nc3ccccc3n2)c1 | inactive | inactive | inactive | inactive | 49.7 µM (active) and inactive | inactive | inactive | inactive | inactive | inactive | inactive | inactive | inactive | inactive | inactive | – | – | inactive | – | – |
| Cc1cccc(C)c1O | inactive | inactive | inactive | inactive | inactive | inactive | inactive | inactive | inactive | inactive | inactive | inactive | inactive | inactive | inactive | – | inactive | – | – | inactive |
| O=C(O)CCCCC1CCSS1 (stereo unspecified) | inactive | inactive | inactive | inactive | inactive | inactive | inactive | inactive | inactive | inactive | inactive | inactive | inactive | inactive | inactive | inactive | – | inactive | inactive | inactive |
| C/C=C/c1ccc(O)c(OC)c1 | inactive | inactive | inactive | inactive | inactive | inactive | inactive | inactive | inactive | inactive | inactive | inactive | inactive | inactive | inactive | – | – | inactive | – | – |
| O=[N+]([O-])c1ccc(O)cc1 | inactive | inactive | inactive | inactive | inactive | inactive | inactive | inactive | – | inactive | inactive | inactive | 50.4 µM (active) and 54.5 µM (active) | 56.6 µM (active) | inactive | inactive | – | – | 56.6 µM (active) | inactive |
| CN(C)Cc1cc(CN(C)C)c(O)c(CN(C)C)c1 | inactive | inactive | inactive | inactive | inactive | inactive | inactive | inactive | inactive | inactive | inactive | inactive | inactive | inactive | inactive | – | inactive | – | – | – |
| CCOC(=O)C(C)(C)Oc1ccc(Cl)cc1 | inactive | inactive | inactive | inactive | inactive | inactive | inactive | inactive | inactive | inactive | inactive | inactive | inactive | inactive | inactive | – | – | inactive | inactive | – |
| C1CNCCN1 | inactive | inactive | inactive | inactive | inactive | inactive | inactive | inactive | inactive | inactive | inactive | inactive | inactive | inactive | inactive | inactive | – | inactive | inactive | inactive |
| COc1cc(O)c(C(=O)c2ccccc2)cc1S(=O)(=O)O | inactive | inactive | inactive | inactive | inactive | inactive | inactive | inactive | inactive | inactive | inactive | inactive | inactive | inactive | inactive | inactive | inactive | inactive | – | inactive |
| CO[C@H]1C=CO[C@@]2(C)Oc3c(C)c(O)c4c(O)c(c(/C=N/N5CCN(C)CC5)c(O)c4c3C2=O)NC(=O)/C(C)=C\C=C[C@H](C)[C@H](O)[C@@H](C)[C@@H](O)[C@@H](C)[C@H](OC(C)=O)[C@@H]1C | inactive | inactive | inactive | inactive | 12.4 µM (active) and 4.42 µM (active) and 21.3 µM (active) | 2.77 µM (active) and 988 nM (active) and 10.7 µM (active) | inactive | inactive | 30.8 µM (active) | – | inactive | inactive | 24.5 µM (active) and 15.5 µM (active) and 13.3 µM (active) | 24.5 µM (active) and 17.4 µM (active) and 11.9 µM (active) | inactive | inactive | – | inactive | 27.4 µM (active) and 19.6 µM (active) and 13.3 µM (active) | – |
